Molecules are shown by their SMILES. In all, about 200,000 compounds went through this assay and about 810 (0.41%) were called active. This excerpt belongs to a sample that is enriched for actives. Values without a mark were called inactive. No stated cut-off is given here; in the data, active means activation above about 19%; inactive means the rest.

For this assay, the target named is Peroxisome proliferator-activated receptor gamma (Homo sapiens) (UniProt P37231). Kind of assay: PPARgamma agonists recruiting SRC-1 coactivator, primary screen, biochemical (AID 631).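 Further: 0% = DMSO and 100% = reference agonist.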 Particulars: PPARgamma-SRC-1 coactivator recruitment biochemical assay; at 8 µM; stronger effect = higher value.
Sequence of Peroxisome proliferator-activated receptor gamma (Homo sapiens) (P37231 whole entry, looked up): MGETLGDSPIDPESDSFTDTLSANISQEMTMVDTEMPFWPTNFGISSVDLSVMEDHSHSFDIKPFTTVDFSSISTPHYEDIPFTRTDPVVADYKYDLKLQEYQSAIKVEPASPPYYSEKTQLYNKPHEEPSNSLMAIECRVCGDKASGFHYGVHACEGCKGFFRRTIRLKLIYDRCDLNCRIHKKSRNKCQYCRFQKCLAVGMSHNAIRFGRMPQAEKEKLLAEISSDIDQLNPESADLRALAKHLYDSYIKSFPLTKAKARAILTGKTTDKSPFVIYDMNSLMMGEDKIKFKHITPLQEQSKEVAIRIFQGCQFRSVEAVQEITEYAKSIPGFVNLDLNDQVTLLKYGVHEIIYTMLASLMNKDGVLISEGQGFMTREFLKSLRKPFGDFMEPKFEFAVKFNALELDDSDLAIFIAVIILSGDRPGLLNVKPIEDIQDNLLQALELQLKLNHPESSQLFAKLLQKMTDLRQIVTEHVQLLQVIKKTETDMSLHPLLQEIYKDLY
In the case of `CSC1=NP(=S)(SC)N(C)c2nc3n(c21)CCC3` (stereo not given), the activation was 65.3% (active).
Consider `CC(=O)NC(=O)NC(C)Cc1ccccc1` (stereo not given), for which the activation is 6.2%.
With `OCC#CC[N+]1(CC#Cc2ccccc2)CCCC1` the figure was 4.2%.
As for `COc1cccc(-c2nc3ccc(N4CCN(C)CC4)cc3[nH]2)c1`, the activation was 3.8%.
With `Cc1ccc2c(c1)C1CN(C)CCC1N2C(=O)Cn1nnc(-c2ccccc2F)n1` (stereo not given) the figure was 3.5%.

For the origin of these results see PubChem BioAssay AID631 (The Scripps Research Institute Molecular Screening Center, 2007).
